# EPAC2 antag: Validation qHTS for antagonist of cAMP-regulated guanine nucleotide exchange factor 4 (EPAC2); Rap guanine nucleotide exchange factor 4 (Homo sapiens), Q8WZA2; EPAC2 Rap1B BODIPY-GDP exchange, fluorescence; Potency, µM (titrated, usually from 112 µM), for the others: top-dose activity, negative = inhibition, hits mostly inhibitors; actives 1.7% (n = 16,000);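 also: 100% = activation by cAMP agonist control; nearly all actives have a fitted effect of over 40% in size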
#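 Normalized against a 6.5 mM cAMP agonist control, compounds were tested on 100 nM EPAC2 exchanging Rap1B-bound BODIPY-GDP (250 nM) for 50 uM GDP. Fluorescence drop (ex 480, em 540 nm) was tracked at room temperature over 30 min at 5-min intervals.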
# EPAC1 agonist: Validation qHTS for agonist of cAMP-regulated guanine nucleotide exchange factor 3 (EPAC1); actives 1% (n = 16,000); EPAC1 Rap1b BODIPY-GDP exchange, fluorescence; Potency, µM, for inactives: max response, positive = active, usual class: activators; Rap guanine nucleotide exchange factor 3 (Homo sapiens), O95398; also: nearly all actives have a fitted effect of over 70% in size
# Target sequence (O95398 whole entry, looked up): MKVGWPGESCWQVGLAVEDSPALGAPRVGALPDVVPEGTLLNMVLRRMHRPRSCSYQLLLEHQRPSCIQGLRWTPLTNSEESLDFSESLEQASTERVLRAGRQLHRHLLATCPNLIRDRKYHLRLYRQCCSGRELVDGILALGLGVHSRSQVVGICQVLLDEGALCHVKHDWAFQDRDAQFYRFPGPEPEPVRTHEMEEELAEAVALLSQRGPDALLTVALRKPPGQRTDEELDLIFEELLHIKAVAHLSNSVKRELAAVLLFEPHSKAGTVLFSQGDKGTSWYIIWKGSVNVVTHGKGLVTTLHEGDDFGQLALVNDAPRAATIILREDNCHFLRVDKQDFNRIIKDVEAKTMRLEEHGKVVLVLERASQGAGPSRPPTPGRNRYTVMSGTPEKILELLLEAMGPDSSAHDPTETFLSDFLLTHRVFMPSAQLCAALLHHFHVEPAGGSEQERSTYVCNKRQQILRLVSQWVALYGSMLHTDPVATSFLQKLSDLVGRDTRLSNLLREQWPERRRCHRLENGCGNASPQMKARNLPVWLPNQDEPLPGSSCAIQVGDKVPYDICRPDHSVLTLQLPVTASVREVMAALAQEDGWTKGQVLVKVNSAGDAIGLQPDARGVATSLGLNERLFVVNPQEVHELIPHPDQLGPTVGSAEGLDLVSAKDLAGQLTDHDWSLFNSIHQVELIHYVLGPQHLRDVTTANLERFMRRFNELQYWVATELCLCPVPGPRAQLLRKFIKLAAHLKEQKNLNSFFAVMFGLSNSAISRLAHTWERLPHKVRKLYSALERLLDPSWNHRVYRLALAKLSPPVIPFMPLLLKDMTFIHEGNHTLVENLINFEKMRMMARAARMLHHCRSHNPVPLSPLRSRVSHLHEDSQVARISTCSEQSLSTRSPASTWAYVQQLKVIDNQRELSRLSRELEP
# * marks the source's active call; other numbers are inactive results; ? = inconclusive; ! = not confirmed by another sample; [ ] = dose if it differs, or a comment. Compounds with a hit are over-represented: about 3.1% of the library has one in this group of screens. Calls follow the shape of the dose curve; as a rule, active = well fitted curve in the direction sought with a large enough effect; inconclusive = small, poorly fitted or top-dose-only effect, or another doubt; inactive = no such curve, though single readings can be large; an effect the other way counts as inactive or inconclusive. Unless noted, % is scaled to controls: 0 for no effect and ±100 for the full control effect; potency is read from the fitted curve at half-maximal effect.
SMILES,EPAC2 antag,EPAC1 agonist
CC(=O)N[C@@H](C=O)[C@H](O)[C@H](O)[C@@H](O)CO,2%,29%
CC1=C(C(=O)OC(C)C)C(c2cccc([N+](=O)[O-])c2)C(C(=O)OC2CN(C(c3ccccc3)c3ccccc3)C2)=C(N)N1 (stereo unspecified),1%,100µM*
N#CCCn1c(=O)c(-c2ccc(Cl)cc2)nc2cnc(Nc3ccccc3)nc21,-3%,112µM*
N#CCCn1c(=O)cnc2cnc(OCc3ccccc3)nc21,-25%,11%
Nc1ncnc2c1nc(Sc1ccc(Cl)cc1)n2[C@H]1OC2COP(=O)(O)O[C@@H]2C1O (stereo partly specified),0.5µM*,0.18µM*
Cc1ccc2[nH]nc(C(=O)N3CCOc4ccc(CN5CCc6sccc6C5)cc4C3)c2c1,-23%,-7%
CCCCCCC[n+]1ccc(/C=C/c2c[nH]c3ccccc23)cc1,226%,100µM*
COCCOC(=O)C1=C(C)NC(C)=C(C(=O)OC(C)C)C1c1cccc([N+](=O)[O-])c1 (stereo unspecified),?,4%
CC(=O)OC1CC[C@]2(C)C(CC[C@@]3(C)C2C(=O)C=C2C4C(C)C(C)CC[C@@]4(C(=O)O)CCC23C)C1(C)C (stereo partly specified),-20%,-189%
CC1(C)Oc2ccc3ccc(=O)oc3c2CC1=O,13%,-33%
Nc1ncnc2c1nc(Br)n2C1OC2COP(=O)(O)O[C@@H]2C1O (stereo partly specified),1.3µM*,0.45µM*
Cc1cc(C(=O)NCc2nnc3n2CCN(Cc2ccc4c(c2)Cc2ccccc2-4)CC3)c(C)o1,?,-15%
COC(=O)[C@@H]1C[C@@H](NC(=O)c2cccc3c(C)c(C)[nH]c23)CN1Cc1cccc2ccccc12,-1%,-7%
COC(=O)C1=C(C)NC(C)=C(C(=O)OCCCN2CCC(c3ccccc3)(c3ccccc3)CC2)[C@H]1c1cccc([N+](=O)[O-])c1,?,13%
CC[C@@]1(O)C[C@H](O[C@H]2C[C@H](N(C)C)[C@H](O[C@H]3C[C@H](O)[C@H](O[C@H]4CCC(=O)[C@H](C)O4)[C@H](C)O3)[C@H](C)O2)c2c(cc3c(c2O)C(=O)c2c(O)cccc2C3=O)[C@H]1C(=O)OC,25%,18%
COc1cc(C)c(C(=O)Oc2cc(C)c(C(=O)O)c(O)c2C)c(OC)c1C,50µM*,-128%
Oc1ccc(/C=C/c2cc(O)cc(O)c2)cc1,50µM*!,?
COCCn1c(=O)c(-c2cccs2)nc2cnc(Nc3ccccc3)nc21,71%,100µM*
CCCCC[C@H](O)/C=C/[C@H]1[C@H](O)CC(=O)[C@@H]1C/C=C\CCCC(=O)O,-11%,-13%
Cn1cc(CN2CCOc3ccc(C(O)C4CCCCC4)cc3C2)cn1 (stereo unspecified),?,7%
O=C1C=CC(=C(c2ccc(O)cc2)c2ccc(O)cc2)C=C1,?,100µM*
CN(C)c1ccc(C(=C2C=CC(=[N+](C)C)C=C2)c2ccccc2)cc1,-1%,-10%
O=C1c2ccccc2C(=O)c2c(O)ccc(O)c21,57%,-23%
CC(C)=CCc1c2c(c3occ(-c4ccc(O)c(O)c4)c(=O)c3c1O)C=CC(C)(C)O2,25µM*,-151%
COc1ccc(C(=O)N2CCC3(CCCN(Cc4cc(C(F)(F)F)cc(C(F)(F)F)c4)C3)CC2)cc1,35µM*,-78%
SMILES,EPAC2 antag,EPAC1 agonist
Cc1[nH]c2ccccc2c1/C=C/c1cnc2ccccc2n1,-5%,9%
COc1ccccc1CCNc1ncnc2sc(C(=O)N3CCCC3)c(C)c12,-26%,6%
COc1cccc(-c2nc3cc4c(cc3cc2CN(C(=O)c2csc(C)n2)C2CC2)CCC4)c1OC,-2%,0%
O=S(=O)(O)Oc1ccc(C(c2ccc(OS(=O)(=O)O)cc2)c2ccccn2)cc1,-11%,22%
CCC1C(=O)NCCN1Cc1ccc2c(c1)CN(Cc1cc(OC)ccc1OC)CCO2 (stereo unspecified),-16%,-4%
CC1(C)[C@@H](OC(=O)CCC(=O)O)CC[C@]2(C)[C@H]3C(=O)C=C4[C@@H]5C[C@@](C)(C(=O)O)CC[C@]5(C)CC[C@@]4(C)[C@]3(C)CC[C@@H]12,4µM*,-7%
COc1ccc(/C=C/C(=O)c2ccc(O)cc2O)cc1,-18%,17%
CCC(=O)O[C@]1(C(=O)CCl)[C@@H](C)C[C@H]2[C@@H]3C[C@H](F)C4=CC(=O)C=C[C@]4(C)[C@@]3(F)[C@@H](O)C[C@@]21C,?,11%
O=C(NCCN1CCOCC1)c1cnn(-c2nccc(-c3cc4ccccc4o3)n2)c1C1CC1,12%,10%
O=C1CCC[C@@H]2CC(N(Cc3cc4ccccc4s3)c3ccccc3)C[C@@H]3CCN1[C@H]23 (stereo partly specified),-4%,100µM*

# Bioassay records as filed in PubChem BioAssay.
